Screening results deposited in PubChem by Broad Institute.
An excerpt weighted towards active compounds, which were near 6.7% of everything screened.
T cruzi growth-1 = T. cruzi intracellular proliferation inhibitors, primary screen, cell-based, beta-gal Tulahuen parasites, NIH3T3 host, luminescence. T. cruzi beta-gal in NIH3T3, GalScreen luminescence, 90 h. 77,000 tested, 5.9% active. inhibition, % at 8.34 µM. AID 624255, 2012;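 active means mean inhibition above about 93%, with at least 55% of replicates each passing it, limit read from the data, passing the limit was not always enough; inconclusive means only one of those two conditions holds; inactive means neither condition holds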
C diff growth = C. difficile growth inhibitors, primary screen, HTS; Clostridium difficile clinical isolate growth, OD600, 24 h; stronger effect = lower value; growth activity, negative = inhibition, % at 16 µg/mL (by protocol); AID 1259249, 2017; 86,000 tested, 0.25% active;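 active means mean growth activity at or below -80% and every replicate also at or below -80%; inconclusive means mean at or below -80% but some replicate above -80%; inactive means mean growth activity above -80%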;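 further: 0% = DMSO wells and -100% = levofloxacin 16 µg/mL wells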
Pf Dd2 inh = P. falciparum Dd2 growth inhibitors, primary screen, SYBR Green fluorescence, single dose replicates | 94,000 tested, 2.3% active | AID 1159554, 2015 | 72 h; stronger effect = lower value | activity change, % at 10 µM; in the data active means activity change below about -80%; inconclusive means no clear call, values can overlap the other calls
T cruzi growth-2 = T. cruzi intracellular proliferation inhibitors, confirmation, cell-based, NIH3T3 host, beta-gal parasite, luminescence, cherry-pick; shares compounds with T cruzi growth-1; T. cruzi beta-gal in NIH3T3, GalScreen luminescence, 90 h; inhibition, % at 8.35 µM; 5,600 tested, 72% active; AID 651739, 2012;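 active means mean replicate inhibition above about 95% and at least 55% of replicates individually reaching it, limit read from the data; inconclusive means only one of the two criteria is met; inactive means neither criterion is met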
T cruzi growth-3 = inhibitors of intracellular T. cruzi replication, confirmation, NIH3T3 host cells, beta-gal parasites, cherry-pick, set 2; T. cruzi beta-gal in NIH3T3, GalScreen luminescence, 90 h; 5,600 tested, 21% active; inhibition, % at 2.09 µM; shares compounds with T cruzi growth-1;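 active means mean inhibition above about 95%, with at least 55% of replicates also reaching it, limit read from the data; inconclusive means meets just one of the two conditions; inactive means meets neither condition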;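 further: plate controls were neutral control median for no effect and positive control median for full effect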
NIH3T3 tox = cytotoxicity in mouse NIH/3T3 fibroblasts, confirmation, cytotoxicity control for T. cruzi proliferation inhibitor project, cell-based, cherry-pick, single point. shares compounds with T cruzi growth-1. NIH/3T3 viability, CellTiter-Glo ATP luminescence, 90 h. cytotoxicity (signal decrease), % at 8.35 µM. 5,600 tested, 14% active;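 active means mean signal decrease across replicates above about 35% based on untreated-well scatter, with enough replicates individually passing, limit read from the data; inconclusive means no rule stated though some were filed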;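 further: 0% = median of neutral control wells and 100% = median of positive control wells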
3T3 cytotox 2 = NIH/3T3 fibroblast cytotoxicity, confirmation, cytotoxicity control, cell-based, cherry-pick, single point, set 2; shares compounds with T cruzi growth-1; NIH/3T3 viability, CellTiter-Glo ATP luminescence, 90 h; inhibition, % at 24.9 µM; 5,600 tested, 56% active; AID 651744, 2012;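 active means mean loss of cell viability signal at or above a set limit, and enough replicates individually reaching it; inconclusive means meets only the mean limit or only the replicate share; inactive means meets neither condition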;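 further: 0% = median of neutral control wells and 100% = median of positive control wells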
Starred values were filed as active, the others as inactive; ? = inconclusive; / = no result shown.

SMILES	T cruzi growth-1	C diff growth	Pf Dd2 inh	T cruzi growth-2	T cruzi growth-3	NIH3T3 tox	3T3 cytotox 2
C[C@@H]1CN([C@H](C)CO)C(=O)c2cc(NC(=O)C3CC3)ccc2O[C@H]1CN(C)S(=O)(=O)c1cn(C)cn1	-20	/	52	/	/	/	/
C/C=C/c1ccc2c(c1)O[C@H](CN(C)Cc1ccncc1)[C@@H](C)CN([C@@H](C)CO)S2(=O)=O	109*	1	-38	109*	102*	-5	28*
C[C@@H]1CN([C@@H](C)CO)C(=O)Cc2cc(NC(=O)Cc3ccccc3)ccc2O[C@H]1CN(C)S(=O)(=O)c1cccs1	61	4	-8	/	/	/	/
CCNC(=O)C[C@H]1CC[C@H]2[C@H](COc3ccc(NC(=O)C4CCOCC4)cc3C(=O)N2C)O1	-4	-4	4	/	/	/	/
COc1ccc(NC(=O)N[C@@H]2CC[C@H](CCn3cc(-c4ccc(OC)cc4)nn3)O[C@H]2CO)cc1	/	-2	-40	/	/	/	/
CO[C@@H]1CN(C)C(=O)c2cc(NC(=O)C3CC3)ccc2OC[C@@H](C)N(Cc2cc(F)ccc2F)C[C@@H]1C	80	/	-64	/	/	/	/
CO[C@@H](CN(C)Cc1cc(F)ccc1F)[C@@H](C)CN(C(=O)Nc1ccc(C(F)(F)F)cc1)[C@@H](C)CO	82	/	-34	/	/	/	/
O=C(C[C@H]1CC[C@@H]2[C@H](COC[C@H](O)CN2Cc2cccc(C(F)(F)F)c2)O1)NCc1ccc(Cl)cc1	144*	74	-1	103*	7	13	99*
CC(C)CC#Cc1ccc2c(c1)O[C@@H](CN(C)Cc1ccncc1)[C@@H](C)CN([C@@H](C)CO)S2(=O)=O	122*	11	-68	109*	93	8	109*
CN(C)CC#Cc1ccc([C@H]2[C@H](CO)N3CCCCN(C(=O)NC4CCCC4)C[C@@H]23)cc1	32	8	7	/	/	/	/
C[C@@H]1CN([C@@H](C)CO)C(=O)c2ccccc2-c2ccccc2CO[C@H]1CN(C)C(=O)Cc1ccccc1	90	-8	1	/	/	/	/
CN(C[C@@H]1N[C@H](CO)[C@H]1c1ccc(C2=CCCC2)cc1)C(=O)c1cccc(F)c1	70	8	-19	/	/	/	/
C[C@@H]1CCCCO[C@@H](CN(C)S(=O)(=O)c2cccs2)[C@H](C)CN([C@@H](C)CO)C(=O)c2cc(NS(=O)(=O)c3ccc(F)cc3)ccc2O1	61	-8	/	/	/	/	/
COCC#Cc1ccc2c(c1)O[C@@H](CN(C)Cc1ccncc1)[C@@H](C)CN([C@@H](C)CO)S2(=O)=O	?	1	12	97*	71	20	18
N#C[C@H]1[C@@H](c2ccc(C#Cc3ccccc3F)cc2)[C@H](CO)N1C(=O)C1CC1	95	-16	-35	/	/	/	/
Cc1ccc(S(=O)(=O)N(C)C[C@H]2OCCCC[C@H](C)Oc3ccc(NS(=O)(=O)c4cccs4)cc3C(=O)N([C@@H](C)CO)C[C@@H]2C)cc1	86	/	-50	/	/	/	/
C[C@@H]1CN([C@H](C)CO)C(=O)c2cc(NC(=O)CCC(F)(F)F)ccc2O[C@@H](C)CCCCO[C@@H]1CN(C)C(=O)Cc1ccccc1	85	/	-36	/	/	/	/
Cc1ccc(S(=O)(=O)N(C)C[C@H]2OCCCC[C@H](C)Oc3ccc(NC(=O)c4ccccc4)cc3C(=O)N([C@@H](C)CO)C[C@@H]2C)cc1	104*	/	-82*	106*	43	-9	-32
O=C(Nc1ccccc1F)N[C@H]1CC[C@H](CCNC(=O)C2CCC2)O[C@H]1CO	/	1	20	/	/	/	/
Cc1cccc(-c2ccc([C@H]3[C@H](CO)N4CCCCN(Cc5ccncc5)C[C@@H]34)cc2)c1	?	-5	-19	101*	47	23	105*
C[C@H](CO)N1C[C@H](C)[C@@H](CN(C)C)Oc2ccc(NC(=O)Nc3ccc(C(F)(F)F)cc3)cc2CC1=O	/	7	-74	/	/	/	/
COc1ccc(-c2cnc3c(c2)C(=O)N([C@H](C)CO)C[C@H](C)[C@H](CN(C)C(=O)CN(C)C)O3)cc1	17	-2	29	/	/	/	/
Cc1ccc(S(=O)(=O)N(C)C[C@@H]2OCCCC[C@H](C)Oc3ccc(NC(=O)NC4CCCCC4)cc3C(=O)N([C@@H](C)CO)C[C@@H]2C)cc1	101*	-4	-83*	106*	93	3	1
CCCNC(=O)N1[C@@H](CO)[C@@H](c2ccccc2)[C@@H]1CNC(=O)c1cccc(F)c1	122*	3	-71	81	-9	6	40*
CO[C@H]1CN(C)C(=O)c2cc(NC(=O)NC(C)C)ccc2OC[C@H](C)N(S(C)(=O)=O)C[C@H]1C	/	5	25	/	/	/	/
SMILES	T cruzi growth-1	C diff growth	Pf Dd2 inh	T cruzi growth-2	T cruzi growth-3	NIH3T3 tox	3T3 cytotox 2
C[C@H](CO)N1C[C@H](C)[C@H](CN(C)CC2CCCCC2)OCCCC[C@H](C)Oc2ccc(NC(=O)Nc3cccc4ccccc34)cc2C1=O	120	-1	-70	/	/	/	/
COc1ccc(NC(=O)Nc2ccc3c(c2)C(=O)N([C@H](C)CO)C[C@@H](C)[C@H](CN(C)C(=O)Nc2ccc4c(c2)OCO4)OCCCC[C@@H](C)O3)cc1	117*	5	-42	111*	64	9	17
Cc1ccc(S(=O)(=O)N(C)C[C@H]2Oc3ccc(NC(=O)Cc4cn(C)c5ccccc45)cc3C(=O)N([C@H](C)CO)C[C@H]2C)cc1	73	-7	-28	/	/	/	/
C[C@@H]1CN([C@H](C)CO)C(=O)CCCn2nncc2CO[C@H]1CN(C)Cc1ccc(-c2ccccc2)cc1	-53	6	-21	/	/	/	/
CCC(=O)N(C)C[C@H]1Oc2cc(C3=CCCCC3)ccc2S(=O)(=O)N([C@@H](C)CO)C[C@H]1C	43	/	21	/	/	/	/
C[C@@H]1CCCCO[C@H](CN(C)S(=O)(=O)c2ccc(Cl)cc2)[C@H](C)CN([C@@H](C)CO)C(=O)c2cc(NC(=O)Nc3cccc4ccccc34)ccc2O1	101*	1	-80	109*	104*	2	11
CNC[C@H]1Oc2cc(C#Cc3ccccc3OC)ccc2S(=O)(=O)N([C@@H](C)CO)C[C@@H]1C	103*	3	/	106*	68	?	104*
COc1cccc(CN2[C@@H](CO)[C@@H]3c4ccccc4N(C(=O)c4ccncc4)C[C@@H]32)c1	42	-5	7	/	/	/	/
COc1cccc(-c2ccc([C@@H]3[C@@H](CO)N4CCCCN(S(=O)(=O)c5cccs5)C[C@H]34)cc2)c1	67	-1	-2	/	/	/	/
